# Source: PubChem
# FBW7 act – FBW7 E3 ligase activators, primary screen, biochemical, AlphaScreen, human; AlphaScreen FBW7–phospho-cyclin E peptide binding, activator screen; AID 1259310, 2017; normalized activity (activation), % at 26.1 µM; 650,000 tested, 0.13% active; in the data active = normalized activity above about 1.9%;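 also: purified mutant Fbw7 with reduced substrate affinity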
# MITF inh – MITF inhibitors, primary screen, biochemical, AlphaScreen, human | AlphaScreen MITF homodimerization, bead proximity signal | inhibition, % at 2.6 µM | 650,000 tested, 0.91% active; in the data active = inhibition above about 50%;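 also: 0% = vehicle wells with protein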
# TEAD-YAP inh – TEAD-YAP interaction inhibition, primary screen, TEAD-YAP interaction inhibitor project, luminescence, HEK-TIYL cells | TEAD-Gal4/YAP UAS-luciferase luminescence | inhibition, % at 9.12 µM | 640,000 tested, 1.4% active; in the data active = inhibition above about 32%;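 also: 0% = median of test compound wells and 100% = reference inhibitor wells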
# GPR151 ag – activators of human GPR151, primary screen, cell-based, PathHunter beta-arrestin, luminescence | activation, % at 11.2 µM | PathHunter beta-arrestin GPR151 cells | 650,000 tested, 1% active | AID 1508602, 2020 | G-protein coupled receptor 151 (Homo sapiens), Q8TDV0; in the data active = activation above about 4.9%;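 also: 0% = median of compound wells and 100% = cells with positive control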
# Target sequence (Q8TDV0 whole entry, looked up): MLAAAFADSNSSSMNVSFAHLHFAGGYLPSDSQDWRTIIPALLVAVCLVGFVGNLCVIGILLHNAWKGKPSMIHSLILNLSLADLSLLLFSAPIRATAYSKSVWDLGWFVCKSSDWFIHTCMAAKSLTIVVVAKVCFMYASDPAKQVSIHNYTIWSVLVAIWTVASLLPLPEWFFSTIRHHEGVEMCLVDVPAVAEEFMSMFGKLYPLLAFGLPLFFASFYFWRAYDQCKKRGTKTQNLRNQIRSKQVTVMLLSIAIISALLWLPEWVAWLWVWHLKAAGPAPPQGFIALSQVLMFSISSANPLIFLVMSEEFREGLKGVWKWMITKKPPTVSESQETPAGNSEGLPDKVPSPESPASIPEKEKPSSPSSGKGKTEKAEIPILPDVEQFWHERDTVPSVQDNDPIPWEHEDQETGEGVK
# Active calls of the source: *; ! = not confirmed by another sample. This is a sample that favours compounds with a hit; in the whole collection about 3.5% have one here.
SMILES,FBW7 act,MITF inh,TEAD-YAP inh,GPR151 ag
COc1ccc(/C=C(\C#N)C(=O)Nc2ccc(N3CCCCC3)cc2)cc1,0,7,3,3
Cc1cc(/C=C(/C#N)c2nc3ccccc3[nH]2)c(C)n1-c1cccnc1,0,3,59*,3
COc1cc2oc(=O)cc(C)c2cc1C=O,0,12,62*,-1
CCCCNC(=O)c1sc2nc(C)nc(N(C)c3ccc(C(C)C)cc3)c2c1C,0,-8,-5,5
Cc1c(C(=O)n2ccnc2C)cccc1[N+](=O)[O-],0,4,-6,-1
O=C(NC1CCCCC1)c1ccc(CSc2ccc(Cl)cc2)cc1,0,-7,-4,0
CC(C)n1cnc2c(Nc3ccccc3)nc(-c3ccc(C(=O)NC4CC4)cc3)nc21,0,-20,32*,-1
C#CCN1C(=O)C(=O)c2cc(Br)ccc21,1,14,53*,1
Cc1ccc(C(=O)Nc2sc3c(c2C(=O)O)CCCCC3)cc1,0,-3,83*,-3
Cc1ccc(-n2nc3c(c2NC(=O)c2cc([N+](=O)[O-])ccc2Cl)CSC3)c(C)c1,0,16,71*,1
Cc1ccc(NC(=O)c2cc(F)ccc2[N+](=O)[O-])cc1,0,0,52*,0
Nc1cccc(-c2nc(NCCc3ccc(O)cc3)c3ncn(-c4ccccc4)c3n2)c1,0,0,38*,-1
O=C(N/N=C/c1cc(Br)ccc1O)c1ccc(F)cc1,0,12,76*,1
COc1ccccc1-n1c(=O)[nH]c2c(C(N)=O)nc(-c3cccc(F)c3)nc21,0,6,-1,1
N#Cc1c(-c2ccccc2)cc(-c2cccs2)nc1SCC(O)CS(=O)(=O)Cc1ccccc1 (stereo not given),0,2,15,1
O=[N+]([O-])c1ccc(OCCCNCc2ccco2)cc1,0,32,-4,0
Cc1cc(N2CCN(c3nc4ccccc4s3)CC2)n2ncnc2n1,0,-20,51*,1
Cc1ccc(CC2SC(N)=NC2=O)cc1Cl (stereo not given),0,-25,6,-1
Cc1ccc(C(=O)Nc2cccc(NC(=O)c3ccc(C)c(C)c3)n2)cc1C,0,12,-28,-1
O=C(CN1CC[n+]2c(-c3cccs3)csc21)c1ccccc1,0,9,32*,0
CN(CCc1ccccn1)Cc1ccc2c(c1)CN(Cc1cccs1)CCO2,0,20,6,0
Cc1nc2sccn2c(=O)c1NC(=O)c1ccc(F)c(F)c1,0,2,1,1
CSc1ncc(C(=O)Nc2c(C)cccc2C)c(C)n1,0,11,1,-1
CC(C)N(CCNc1nc(-c2cccc(N)c2)nc2c1ncn2-c1ccsc1)C(C)C,0,-6,59*,0
COc1cc(Nc2nc(NCCCN3CCCC3=O)c3ncn(-c4ccsc4)c3n2)cc(OC)c1OC,0,2,54*,-1
SMILES,FBW7 act,MITF inh,TEAD-YAP inh,GPR151 ag
NC(=O)c1ccc(-c2nc(Nc3ccc(Oc4ccccc4)cc3)c3ncn(-c4ccsc4)c3n2)cc1,0,15,5,0
CC(=O)OC1c2cc(C)ccc2NC(c2ccccc2)C1(C)C (stereo not given),0,-1,63*,0
COc1ccc(OC)c(N=C(C)c2c(C)[nH]n(-c3nc4ccccc4s3)c2=O)c1,0,22,10,-10
COc1ccc(C(=O)CSc2nc3scc(-c4ccccc4)c3c(=O)n2-c2ccccc2)cc1OC,1.9*,23,-4,0
COc1ccc(OCC(=O)Nc2cc(-c3nc4cc(C)ccc4o3)ccc2Cl)cc1,0,-8,-18,-1
O=C(CSc1nc2ccccc2s1)Nc1cccc(F)c1,0,6,-1,-1
O=C(NC(=S)NNC(=O)c1cc2ccccc2cc1O)c1ccco1,0,14,35*,-1
COC(=O)C1=CN(Cc2ccc(Cl)cc2)C=C(C(=O)OC)C1c1ccc(OC)c(OCc2ccccc2)c1,0,-13,55*,-2
COc1ccc(-n2c(=S)[nH]c3cc(C(=O)Nc4ccc(F)cc4)ccc3c2=O)c(OC)c1,0,3,71*,2
N#Cc1cccc(NC(=O)CSc2nc3ccccc3s2)c1,0,10,-5,-2
